Laboratory results from PubChem BioAssay (NCATS).
Results filed as inconclusive are left out. The source made the active and inactive calls. Calls come from the whole dose curve; as a rule, active = well fitted curve in the direction sought with a large enough effect; inconclusive = small, poorly fitted or top-dose-only effect, or another doubt; inactive = no such curve, though single readings can be large; an effect the other way counts as inactive or inconclusive.

Legend:
[1] = target: ATP-dependent 6-phosphofructokinase (Trypanosoma brucei brucei) (UniProt O15648); assay: qHTS Assay to Find Inhibitors of T. brucei phosphofructokinase: hit validation (AID 492961);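 note: luminescence reports ADP formed as PFK phosphorylates fructose-6-phosphate with ATP; % is set by controls: 0 for no effect and ±100 for the full control effect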
Procedure, shortened: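 Compounds titrated; %activity normalized to 0x and 1x enzyme controls, curve-fitted. Readout: ADP-Glo luminescence after 45 min room-temperature reaction of 1.25 nM PFK, 0.1 mM ATP, 0.5 mM F6P, pH 8.0.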

[2] = target: Ubiquitin carboxyl-terminal hydrolase 1 (Homo sapiens) (UniProt O94782); assay: Inhibitors of USP1/UAF1: Pilot qHTS (AID 504865);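 note: rhodamine fluorescence freed from ubiquitin-rhodamine substrate followed over time; top concentration of the series differs between compounds; % is set by controls: 0 for no effect and ±100 for the full control effect; nearly all actives have a fitted effect of over 35% in size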
Procedure, shortened: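 Deubiquitinase activity followed as kinetic rhodamine fluorescence release from 150 nM Ub-Rho. 1 nM USP1/UAF1 with compound, after 15 min room-temperature preincubation, in HEPES pH 7.8 buffer containing TCEP, EDTA, BSA and Tween-20.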

[3] = target: Luciferin 4-monooxygenase (Photinus pyralis) (UniProt P08659); assay: Biochemical firefly luciferase enzyme assay for NPC (AID 624030);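 note: purified P. pyralis luciferase at 10 nM with luciferin and ATP substrate; 0% = DMSO and -100% = full luciferase inhibition by PTC124 control; nearly all actives have a fitted effect of over 70% in size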
Procedure, shortened: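 Purified P. pyralis luciferase at 10 nM in 50 mM Tris Acetate (final), luminescence read within 5 minutes of enzyme addition to compounds. Activity normalised to PTC124 versus DMSO; concentration-response curves classed by r2, magnitude and activity.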

[4] = qHTS profiling for inhibitors of Plasmodium falciparum proliferation (AID 504749); note: nearly all actives have a fitted effect of over 60% in size; note: potency is the fitted concentration of half-maximal effect;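 for activity, negative = inhibition: 0% = DMSO vehicle and full inhibition = artemisinin control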; conditions: P. falciparum in erythrocytes, SYBR Green DNA, 72 h
Procedure, shortened: (§1)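 P. falciparum-infected erythrocytes (0.3% parasitemia, 2.5% hematocrit) incubated with compound 72 h at 37 C, 5% CO2. Parasite DNA detected by SYBR Green after lysis, overnight at room temperature; normalised to 0.29 uM artemisinin and DMSO.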

ATS189 = assay: as above; conditions: P. falciparum in erythrocytes, SYBR Green DNA, 72 h; series mostly up to 28.7 µM
Procedure, shortened: as §1

C2A = assay: as above; conditions: P. falciparum in erythrocytes, SYBR Green DNA, 72 h; series mostly up to 28.7 µM
Procedure, shortened: as §1

CP191 = assay: as above; conditions: P. falciparum in erythrocytes, SYBR Green DNA, 72 h; series mostly up to 28.7 µM
Procedure, shortened: as §1

CP192 = assay: as above; conditions: P. falciparum in erythrocytes, SYBR Green DNA, 72 h; series mostly up to 28.7 µM
Procedure, shortened: as §1

CP201 = assay: as above; conditions: P. falciparum in erythrocytes, SYBR Green DNA, 72 h; series mostly up to 28.7 µM
Procedure, shortened: as §1

CP215 = assay: as above; conditions: P. falciparum in erythrocytes, SYBR Green DNA, 72 h; series mostly up to 28.7 µM
Procedure, shortened: as §1

CP237 = assay: as above; conditions: P. falciparum in erythrocytes, SYBR Green DNA, 72 h; series mostly up to 28.7 µM
Procedure, shortened: as §1

CP238 = assay: as above; conditions: P. falciparum in erythrocytes, SYBR Green DNA, 72 h; series mostly up to 28.7 µM
Procedure, shortened: as §1

CP268 = assay: as above; conditions: P. falciparum in erythrocytes, SYBR Green DNA, 72 h; series mostly up to 28.7 µM
Procedure, shortened: as §1

CP269 = assay: as above; conditions: P. falciparum in erythrocytes, SYBR Green DNA, 72 h; series mostly up to 28.7 µM
Procedure, shortened: as §1

CP286 = assay: as above; conditions: P. falciparum in erythrocytes, SYBR Green DNA, 72 h; series mostly up to 28.7 µM
Procedure, shortened: as §1

CP325 = assay: as above; conditions: P. falciparum in erythrocytes, SYBR Green DNA, 72 h; series mostly up to 28.7 µM
Procedure, shortened: as §1

CP329 = assay: as above; conditions: P. falciparum in erythrocytes, SYBR Green DNA, 72 h; series mostly up to 28.7 µM
Procedure, shortened: as §1

FAB9 = assay: as above; conditions: P. falciparum in erythrocytes, SYBR Green DNA, 72 h; series mostly up to 28.7 µM
Procedure, shortened: as §1

JCK = assay: as above; conditions: P. falciparum in erythrocytes, SYBR Green DNA, 72 h; series mostly up to 28.7 µM
Procedure, shortened: as §1

PC49 = assay: as above; conditions: P. falciparum in erythrocytes, SYBR Green DNA, 72 h; series mostly up to 28.7 µM
Procedure, shortened: as §1

[5] = at 28.7 µM (top of the series), parasite line A
[6] = at 28.7 µM (top of the series), parasite line B

Chain of ATP-dependent 6-phosphofructokinase (Trypanosoma brucei brucei) (O15648 whole entry, looked up): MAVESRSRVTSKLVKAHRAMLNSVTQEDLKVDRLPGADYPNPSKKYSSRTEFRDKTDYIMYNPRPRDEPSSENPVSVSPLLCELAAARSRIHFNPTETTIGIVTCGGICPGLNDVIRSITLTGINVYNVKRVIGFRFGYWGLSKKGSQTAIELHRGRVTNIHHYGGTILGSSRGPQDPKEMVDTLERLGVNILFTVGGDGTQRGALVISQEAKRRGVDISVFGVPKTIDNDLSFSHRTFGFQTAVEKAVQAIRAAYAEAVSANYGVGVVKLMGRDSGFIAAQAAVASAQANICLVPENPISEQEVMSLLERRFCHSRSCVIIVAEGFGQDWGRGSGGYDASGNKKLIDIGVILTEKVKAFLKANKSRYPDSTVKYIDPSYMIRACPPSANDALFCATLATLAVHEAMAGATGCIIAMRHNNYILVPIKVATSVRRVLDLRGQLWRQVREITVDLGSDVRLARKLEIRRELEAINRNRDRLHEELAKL
Chain of Ubiquitin carboxyl-terminal hydrolase 1 (Homo sapiens) (O94782 whole entry, looked up): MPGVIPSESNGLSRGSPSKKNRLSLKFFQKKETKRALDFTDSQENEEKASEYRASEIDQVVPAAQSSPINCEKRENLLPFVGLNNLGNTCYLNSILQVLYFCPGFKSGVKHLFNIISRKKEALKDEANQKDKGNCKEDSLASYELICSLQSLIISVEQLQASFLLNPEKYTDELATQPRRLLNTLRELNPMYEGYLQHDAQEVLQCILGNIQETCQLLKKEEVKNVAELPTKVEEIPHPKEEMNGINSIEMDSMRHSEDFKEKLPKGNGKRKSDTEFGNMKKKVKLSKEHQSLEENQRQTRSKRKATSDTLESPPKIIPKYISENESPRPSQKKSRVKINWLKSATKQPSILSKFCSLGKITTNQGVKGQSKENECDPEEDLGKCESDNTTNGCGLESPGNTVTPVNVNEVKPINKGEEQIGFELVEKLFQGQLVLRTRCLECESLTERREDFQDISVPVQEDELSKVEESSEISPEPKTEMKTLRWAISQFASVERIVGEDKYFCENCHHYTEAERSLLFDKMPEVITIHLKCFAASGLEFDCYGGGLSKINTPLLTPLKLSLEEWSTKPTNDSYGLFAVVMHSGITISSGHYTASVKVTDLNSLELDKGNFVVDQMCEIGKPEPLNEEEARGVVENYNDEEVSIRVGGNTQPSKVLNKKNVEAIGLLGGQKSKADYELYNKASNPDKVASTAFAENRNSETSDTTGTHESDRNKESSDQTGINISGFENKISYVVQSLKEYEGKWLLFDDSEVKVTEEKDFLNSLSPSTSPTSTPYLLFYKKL
Chain of Luciferin 4-monooxygenase (Photinus pyralis) (P08659 whole entry, looked up): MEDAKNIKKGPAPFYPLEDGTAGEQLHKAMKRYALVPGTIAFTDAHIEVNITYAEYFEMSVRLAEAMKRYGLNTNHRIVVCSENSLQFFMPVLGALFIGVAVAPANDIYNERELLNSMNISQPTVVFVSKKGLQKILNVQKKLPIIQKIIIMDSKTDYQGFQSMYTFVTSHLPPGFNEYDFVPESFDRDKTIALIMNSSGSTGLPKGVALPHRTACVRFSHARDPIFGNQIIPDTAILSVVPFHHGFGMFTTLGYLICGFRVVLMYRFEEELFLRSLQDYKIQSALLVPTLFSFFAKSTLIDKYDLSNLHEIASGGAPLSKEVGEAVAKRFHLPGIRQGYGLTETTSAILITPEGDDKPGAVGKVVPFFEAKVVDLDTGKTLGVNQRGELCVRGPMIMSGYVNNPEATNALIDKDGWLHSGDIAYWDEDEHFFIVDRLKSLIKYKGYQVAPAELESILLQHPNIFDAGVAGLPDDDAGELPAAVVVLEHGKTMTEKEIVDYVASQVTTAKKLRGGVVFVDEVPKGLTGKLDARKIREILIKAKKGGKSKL

C[C@@H]1CC[C@H]2[C@@H](C)C(=O)O[C@@H]3OC4(C)CC[C@@H]1C32OO4 (stereo not given in full)
active: Potency ([4]; parasite line A) 0.0079 µM | Potency ([4]; parasite line B) 0.0071 µM | Potency (ATS189) 0.0089 µM | Potency (C2A) 0.0112 µM | Potency (CP191) 0.0071 µM | Potency (CP192) 0.0169 µM | Potency (CP201) 0.0301 µM | Potency (CP215) 0.0135 µM | Potency (CP237) 0.01 µM | Potency (CP238) 0.01 µM | Potency (CP268) 0.0135 µM | Potency (CP269) 0.0107 µM | Potency (CP286) 0.0071 µM | Potency (CP325) 0.0151 µM | Potency (CP329) 0.0151 µM | Potency (FAB9) 0.0079 µM
inactive: outcome [1] | Potency [2] | Potency [3]

CCOC(=O)/C=C(C)/C=C/CC(C)CCCC(C)C (stereo not given)
inactive: outcome [1] | Potency [2] | Potency [3] | activity, negative = inhibition [4, 5] -0.0375% | activity, negative = inhibition [4, 6] 8.06% | Potency (ATS189) | Potency (C2A) | Potency (CP191) | Potency (CP192) | Potency (CP201) | Potency (CP215) | Potency (CP237) | Potency (CP238) | Potency (CP268) | Potency (CP269) | Potency (CP286) | Potency (CP325) | Potency (CP329) | Potency (FAB9) | Potency (JCK) | Potency (PC49)

CC(C)C[C@H](NC(=O)[C@@H](Cc1c[nH]c2ccccc12)NC(=O)[C@@H](Cc1ccc(O)cc1)NC(=O)[C@@H](CO)NC(=O)[C@@H](Cc1c[nH]c2ccccc12)NC(=O)C(Cc1cnc[nH]1)NC(=O)C1CCC(=O)N1)C(=O)N[C@@H](CCCN=C(N)N)C(=O)N1CCC[C@@H]1C(=O)NCC(N)=O (stereo not given in full)
inactive: outcome [1]

CCCCCc1cc(O)c2c(c1)OC(C)(C)C1CC=C(C)CC21 (stereo not given)
active: Potency ([4]; parasite line A) 3.55 µM | Potency ([4]; parasite line B) 1.12 µM | Potency (ATS189) 3.16 µM | Potency (C2A) 10 µM | Potency (CP191) 3.98 µM | Potency (CP192) 6.01 µM | Potency (CP201) 15.1 µM | Potency (CP215) 4.26 µM | Potency (CP237) 1.78 µM | Potency (CP238) 3.16 µM | Potency (CP268) 6.01 µM | Potency (CP269) 4.78 µM | Potency (CP286) 5.62 µM | Potency (CP325) 6.01 µM | Potency (CP329) 9.53 µM | Potency (JCK) 11.2 µM | Potency (PC49) 4.47 µM
inactive: outcome [1] | Potency [3]

CCCCCC(O)C1C(=O)OC(C)C(O)\C=C/C=C\C=C/C=C\C=C(\C)C(O)C(O)C(O)CC(O)CC(O)CC(O)CC(O)CC1O (stereo not given)
inactive: outcome [1] | Potency [2] | Potency [3] | activity, negative = inhibition [4, 5] 11.9% | activity, negative = inhibition [4, 6] -8.14% | Potency (ATS189) | Potency (C2A) | Potency (CP191) | Potency (CP192) | Potency (CP201) | Potency (CP215) | Potency (CP237) | Potency (CP238) | Potency (CP268) | Potency (CP269) | Potency (CP286) | Potency (CP325) | Potency (CP329) | Potency (FAB9) | Potency (JCK) | Potency (PC49)

CC1(C)S[C@@H]2[C@H](N)C(=O)N2C1C(=O)O (stereo not given in full)
inactive: outcome [1] | Potency [2] | Potency [3] | activity, negative = inhibition ([4]; at 12.8 µM (top of the series), parasite line A) 15.1% | activity, negative = inhibition ([4]; at 12.8 µM (top of the series), parasite line B) 13.6% | Potency (ATS189) | Potency (C2A) | Potency (CP191) | Potency (CP192) | Potency (CP201) | Potency (CP215) | Potency (CP237) | Potency (CP238) | Potency (CP268) | Potency (CP269) | Potency (CP286) | Potency (CP325) | Potency (CP329) | Potency (FAB9) | Potency (JCK) | Potency (PC49)

C[C@]12C=CC(=O)C=C1CC[C@@H]1C2CC[C@]2(C)OC(=O)CCC12 (stereo not given in full)
inactive: outcome [1] | Potency [2] | Potency [3] | activity, negative = inhibition [4, 5] 2.99% | activity, negative = inhibition [4, 6] 7.55% | Potency (ATS189) | Potency (C2A) | Potency (CP191) | Potency (CP192) | Potency (CP201) | Potency (CP215) | Potency (CP237) | Potency (CP238) | Potency (CP268) | Potency (CP269) | Potency (CP286) | Potency (CP325) | Potency (CP329) | Potency (FAB9) | Potency (JCK) | Potency (PC49)

CCC(C)C1NC(=O)C(Cc2ccc(O)cc2)NC(=O)C(N)CSSCC(C(=O)N2CCCC2C(=O)NC(CC(C)C)C(=O)NCC(N)=O)NC(=O)C(CC(N)=O)NC(=O)C(CCC(N)=O)NC1=O (stereo not given)
inactive: outcome [1]

CCCN1CCCC2Cc3nc(N)ncc3CC21 (stereo not given)
inactive: outcome [1] | Potency [2] | Potency [3] | activity, negative = inhibition [4, 5] 2.28% | activity, negative = inhibition [4, 6] 5.03% | Potency (ATS189) | Potency (C2A) | Potency (CP191) | Potency (CP192) | Potency (CP201) | Potency (CP215) | Potency (CP237) | Potency (CP238) | Potency (CP268) | Potency (CP269) | Potency (CP286) | Potency (CP325) | Potency (CP329) | Potency (FAB9) | Potency (JCK) | Potency (PC49)
